Compound activity as filed in PubChem.
L major viab – Leishmania major promastigote growth inhibition, primary screen; Leishmania major promastigotes, resazurin fluorescence viability; inhibition, % at 10 µM; actives 9% (n = 200,000); in the data active = inhibition above about 50%;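 note: promastigotes grown with compound for 44 hours at 28 °C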
Arbovirus anti – antivirals against arbovirus infection, primary screen, cell-based, full library, 10K replicate subset | arbovirus infection cell-based antiviral screen | inhibition, % at 10 µM | actives 0.37% (n = 200,000) | AID 1251, 2008; in the data active = inhibition above about 30%
CHOP inhibitor – inhibitors of CHOP promoter induction, primary screen, cell-based, unfolded protein response, luciferase reporter. AID 2732, 2010. actives 3.8% (n = 220,000). inhibition, % at 10 µM. CHO-K1 CHOP-promoter luciferase, tunicamycin-induced, 15-18 h;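 active = compounds that reduced the stress-induced luciferase reporter signal by more than about 70% of percent inhibition, limit read from the data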;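 note: 0% = tunicamycin plus vehicle and 100% = wells without tunicamycin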
WT yeast gro inh – growth inhibition of WT strain, primary screen, mitochondrial fusion inhibitor project, WT and mutant strains, chemical genetic; mitochondrial fusion phenotypic screen; inhibition, % at 10 µM; actives 2.1% (n = 190,000); AID 1362, 2008; in the data active = inhibition above about 58%; tested in S. cerevisiae
The depositor's hits bear a star; . = no result given. Shown are actives, neighbours in structure and some others; about 12% of the full set was active somewhere.

SMILES | L major viab | Arbovirus anti | CHOP inhibitor | WT yeast gro inh
c1ccc(Nc2nc3ccccc3[nH]2)nc1 | 100* | -11 | 31 | 21
Cc1ccc(S(=O)(=O)CCC(=O)OCn2nnc3ccccc3c2=O)cc1 | 0 | -6 | 3 | -3
COc1cc(-c2nc(-c3ccccc3)c(-c3cccs3)[nH]2)cc(OC)c1OC | 90* | -12 | -18 | 6
Fc1ccccc1N1CCN(CC2CC3C=CC2C3)CC1 (stereo not given) | 89* | -10 | -1 | 17
CC1=CC(C)(C)N(S(=O)(=O)c2ccc(C)cc2)c2ccc(C)cc21 | 100* | -1 | . | 63*
CC1CCCC(C)N1C(=O)c1cc2ncc(CCCl)cn2n1 (stereo not given) | -9 | 9 | 13 | -10
COc1ccc(-c2onc(C)c2-c2cnn(-c3ccccc3)c2)c(O)c1C | 84* | 16 | 18 | 37
CCOC(=O)C(=O)c1csc(NC(=O)CCSc2ccc(C)cc2)n1 | -5 | -4 | -15 | 11
O=C(Nc1nc(-c2ccccc2)cs1)NC1CCCCC1 | 25 | 7 | 93* | 22
COc1ccc(CCNC(=O)CCC(=O)Nc2nnc(C(C)C)s2)cc1OC | 60* | -4 | 18 | -7
O=C(Oc1ccc2ccccc2c1Br)N1CCCCCC1 | 0 | 6 | 29 | 71*
O=C(Nc1ccccc1)Nc1cccc(Cl)c1Cl | 8 | 9 | 15 | 14
O=C(Nc1ccc(F)cc1)C(c1ccccc1)N1CCN(C(=O)c2ccco2)CC1 (stereo not given) | 3 | -1 | 0 | 6
COc1ccc(O)c(/C=N/NC(=O)c2ccc(OCc3cccc(Br)c3)cc2)c1 | 97* | -25 | 8 | 17
CC(/C=N/NC(=O)Cc1cccs1)=C\c1ccccc1 | -2 | -10 | 51 | 0
CCc1nnc(NC(=O)Cn2c(=O)oc3ccccc32)s1 | 1 | 1 | -7 | 9
CN1CCN(c2ccc(Cl)cc2NC(=O)CCN2C(=O)c3ccccc3C2=O)CC1 | 77* | 8 | 9 | -5
Cc1ccc2c(c1)S/C(=C/c1ccc[n+](CCO)c1)N2C | 82* | 9 | -3 | 37
CCOc1ccc(OCCCCN2CCCC2)cc1 | 99* | -12 | 7 | .
CCN(CC)C(=O)C1CCN(Cc2cccc(OCc3ccccc3)c2)CC1 | 100* | 8 | 19 | 39
O=C(Cc1ccc(F)cc1)Oc1ccc(C(=S)N2CCCC2)cc1 | 13 | -6 | 13 | -8
CS/C(=N\S(=O)(=O)c1ccc(Cl)cc1)c1ccccc1 | -10 | 1 | 77* | -12
COc1ccccc1NC(=S)N(Cc1ccccc1)Cc1ccccn1 | 2 | 4 | 6 | 57
O=C(O)COc1ccc(Br)cc1CP(=O)(c1ccccc1)c1ccccc1 | . | . | -17 | .
CCN1CCN(C(=O)c2ccccc2N(Cc2ccccc2)S(=O)(=O)c2ccc(C)cc2)CC1 | 98* | 8 | 2 | 16
SMILES | L major viab | Arbovirus anti | CHOP inhibitor | WT yeast gro inh
CCN(CC)c1ccc2c(Cl)c(Br)c(=O)oc2c1 | 69* | -45 | 94* | 77*
O=C1CN(CC(=O)N2CCOCC2)c2ccccc2O1 | -1 | 0 | 6 | -2
NS(=O)(=O)c1ccc(N2C(=O)C(=O)/C(=C(/O)c3ccccc3)C2c2ccc(Cl)cc2)cc1 (stereo not given) | . | . | -11 | .
Cc1cc(C)c(NC(=O)CSc2nc(COc3ccccc3)nc3ccccc23)c(C)c1 | 34 | 0 | 91* | 15
CCOc1ccccc1CN(Cc1ccco1)S(=O)(=O)c1ccc(-n2cnnn2)c(OC)c1 | 69* | -9 | . | 41
COCCNC(=O)CSc1nnc(-c2ccc(C)cc2)c(-c2ccc(C)cc2)n1 | 90* | -13 | 34 | 28
Cc1ccccc1CN1C[C@@H]2C[C@@H](c3cnc(N4CCOCC4)s3)N3CCC[C@@]23C1=O | -8 | 6 | 61 | 10
Cc1cc(N2CCC(C)CC2)nc(NCc2ccccc2)n1 | 86* | -32 | 40 | 63
COc1cc2c(cc1NC(=O)CC1SC(N3CCCC3)=NC1=O)oc1ccccc12 (stereo not given) | 25 | 33* | 61 | -1
Cc1ccccc1C(=O)OC1OC(=O)C(Cl)=C1N1CCOCC1 (stereo not given) | 42 | -1 | 19 | -9
CCOC(=O)c1ccc(S(=O)(=O)n2c(CN3CCCCC3)nc3ccccc32)cc1 | 52* | 5 | 34 | 18
CCN1CCN(C(=S)c2ccc(-c3ccccc3)cc2)CC1 | 80* | -8 | 47 | 8
COc1cc(C(=O)Nc2cccc(-c3nc4cc(C)cc(C)c4o3)c2)cc(OC)c1OC | -1 | 6 | 76* | 6
O=C(CN1CCN(CC(=O)Nc2ccc(OCc3ccccc3)cc2)CC1)Nc1ccc(F)cc1 | 4 | . | . | .
COc1ccc(-c2cnnc(N/N=C/c3ccc(C)o3)n2)cc1 | 0 | -9 | 9 | 14
O=C(Nc1cccc(-c2cnc3ccccc3n2)c1)c1ccccc1 | -5 | -20 | 1 | -8
CCOC(=O)c1ccc(NC(=O)CN2C(=O)CNC2=O)cc1 | 96* | -4 | -5 | -7
Cc1ccc(-c2nc(S(=O)(=O)c3ccc(F)cc3)c(SCC(=O)NCC3CCCO3)o2)cc1 (stereo not given) | 11 | 7 | 70* | -17
O=C(OC(C(=O)NC1CCCC1)c1cccnc1)C1=Cc2ccccc2OC1 (stereo not given) | 94* | -1 | 5 | 14
CCCOc1ccc(NC(=O)CC2C(=O)N(CC)C(=S)N2CCCN2CCN(Cc3ccccc3)CC2)cc1 (stereo not given) | 99* | -28 | 92* | 24
O=C(COC(=O)c1cccc(NS(=O)(=O)c2ccc(F)c(F)c2)c1)NC(=O)NC1CCCCC1 | 82* | 5 | 34 | 8
O=S(=O)(Nc1ccc(C(F)(F)F)cn1)c1ccccc1 | . | . | 23 | .
CCOC(=O)C1=C(N)c2ccccc2CC1C1CCCC1 (stereo not given) | . | . | 91* | .
COc1cccc(/C=N/NC(=O)Cn2nc(C)c([N+](=O)[O-])c2C)c1O | 82* | -13 | 51 | 9
Oc1ccccc1-c1nc2cnccn2c1Nc1ccc2c(c1)OCCO2 | 77* | -10 | 38 | 20
N=C1/C(=C/c2ccc(-c3cccc(C(=O)O)c3)o2)C(=O)N=C2SC=C(c3ccccc3)N12 | -13 | 42* | 61 | -23
Cc1cc(C(=O)OCC(=O)Nc2sc3c(c2C#N)CCC(C)C3)c2ccccc2n1 (stereo not given) | -6 | -3 | -3 | -1
CC(=O)Nc1ccc(NC(=O)c2cccc3c2-c2ccccc2C3=O)cc1 | 78* | 21 | 7 | -1
